An excerpt weighted towards active compounds, which were near 12% of everything screened.
BAZ2B inh: blocks human BAZ2B; AlphaScreen BAZ2B-H3K14Ac peptide displacement; Potency, µM (series often up to 114 µM), inactives show at the top dose activity change, negative = inhibition, hits mostly inhibitors; actives 4.4% (n = 360,000); AID 504333; also: % is scaled to controls: 0 for no effect and ±100 for the full control effect; nearly all actives have a fitted effect of over 60% in size
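AlphaScreen luminescence quantifies BAZ2B engagement of H3K14Ac peptide; the protein and biotinylated peptide are both at 50 nM final, buffer PBS pH 7.4 with 0.01% Tween-20, all steps at room temperature.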
PLK1 PBD inh: PLK1 (human) polo-box domain binding inhibition; P53350; Plk1 PBD binding of FITC phosphopeptide, fluorescence polarization; Potency, µM, for inactives: max response, negative = inhibition, actives largely listed as inhibitors; actives 2.8% (n = 360,000); AID 720504; also: series mostly up to about 57 µM; % is scaled to controls: 0 for no effect and ±100 for the full control effect; nearly all actives have a fitted effect of over 65% in size
JMJD2A Tudor: JMJD2A Tudor domain (human) inhibition | actives 4.4% (n = 390,000) | AID 504339 | Potency, µM (titrated, usually from 114 µM), inactives show at the top dose activity change, negative = inhibition, actives largely listed as inhibitors | AlphaScreen JMJD2A-Tudor / H3K4me3 peptide binding | O75164; also: % is scaled to controls: 0 for no effect and ±100 for the full control effect; nearly all actives have a fitted effect of over 50% in size
Target sequence (O75164 whole entry, looked up, the tested form may be a part): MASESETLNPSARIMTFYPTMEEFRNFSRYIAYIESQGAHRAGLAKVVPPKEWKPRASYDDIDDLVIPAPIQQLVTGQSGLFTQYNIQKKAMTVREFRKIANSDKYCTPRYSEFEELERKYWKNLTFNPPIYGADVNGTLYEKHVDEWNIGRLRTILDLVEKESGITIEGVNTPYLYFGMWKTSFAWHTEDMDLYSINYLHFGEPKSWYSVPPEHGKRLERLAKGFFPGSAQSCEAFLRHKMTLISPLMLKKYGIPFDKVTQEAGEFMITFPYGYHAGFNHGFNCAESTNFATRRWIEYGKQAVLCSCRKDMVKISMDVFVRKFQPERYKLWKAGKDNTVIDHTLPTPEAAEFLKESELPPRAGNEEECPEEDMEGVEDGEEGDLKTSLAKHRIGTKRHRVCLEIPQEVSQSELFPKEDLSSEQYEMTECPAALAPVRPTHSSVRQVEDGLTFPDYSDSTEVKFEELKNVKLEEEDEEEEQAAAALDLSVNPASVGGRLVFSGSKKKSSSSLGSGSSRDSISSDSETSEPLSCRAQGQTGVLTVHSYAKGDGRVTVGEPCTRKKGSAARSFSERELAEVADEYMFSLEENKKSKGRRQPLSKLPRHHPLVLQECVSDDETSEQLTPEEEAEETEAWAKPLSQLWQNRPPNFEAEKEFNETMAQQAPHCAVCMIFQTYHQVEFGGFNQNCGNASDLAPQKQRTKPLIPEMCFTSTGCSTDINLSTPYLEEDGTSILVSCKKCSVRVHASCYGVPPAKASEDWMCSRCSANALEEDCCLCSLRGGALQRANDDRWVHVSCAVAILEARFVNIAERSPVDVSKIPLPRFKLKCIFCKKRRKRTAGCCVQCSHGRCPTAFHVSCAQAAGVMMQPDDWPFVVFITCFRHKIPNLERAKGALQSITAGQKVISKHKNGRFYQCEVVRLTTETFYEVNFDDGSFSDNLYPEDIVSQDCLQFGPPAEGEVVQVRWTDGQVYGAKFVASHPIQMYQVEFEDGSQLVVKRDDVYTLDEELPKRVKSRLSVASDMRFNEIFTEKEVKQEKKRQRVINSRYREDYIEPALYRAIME
Sfp inh: inhibitors of Bacillus subtilis Sfp phosphopantetheinyl transferase; Q9F4F7; Biochemical Sfp PPTase activity, qHTS; Potency, µM, for inactives: largest response in the series, negative = inhibition, most hits filed as inhibitors; actives 3.5% (n = 310,000); AID 1490;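 also: the enzyme is Sfp with the accession as filed and its product quenches rhodamine fluorescence; 0% = enzyme reaction without inhibitor and -100% = no enzyme wells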
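Reaction rates are the 30-min fluorescence difference (ex 525, em 598 nm) in wells containing 15 nM Sfp, 5 uM rhodamine-CoA and 12.5 uM BHQ-2-YbbR at pH 7.6 with 10 mM MgCl2.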
G9a inh: inhibitors of human histone lysine methyltransferase G9a; G9a H3K9 monomethylation, AlphaScreen, 2 h; Potency, µM (top dose mostly 102 µM), without a hit: at the top dose activity, negative = inhibition, usual class: inhibitors; actives 8.8% (n = 350,000); AID 504332; also: % is scaled to controls: 0 for no effect and ±100 for the full control effect; nearly all actives have a fitted effect of over 75% in size
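Enzyme 20 nM + cpd, 15 min RT; add b-H3K9 pep 500 nM / SAM 20 uM; 2 h RT; anti-H3K9me1 Ab 0.5 ug/mL + SA donor / anti-rabbit acceptor beads 20 ug/mL each, 10 min; AlphaScreen read.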
HP1b chromo inh: inhibitors of HP1-beta chromodomain binding to methylated histone tails; P83916; AlphaScreen HP1-beta / biotin-H3K9me3 peptide binding; Potency, µM (series often up to 114 µM), for inactives: at the highest dose activity change, negative = inhibition, usual class: inhibitors; actives 0.56% (n = 390,000); AID 540317; also: nearly all actives have a fitted effect of over 70% in size
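HP1-beta protein (50 nM final) preincubated 30 min at room temperature with biotinylated H3(1-18)K9me3 peptide (50 nM) in PBS pH 7.4, 0.01% Tween-20, then compound added for 30 min. AlphaScreen streptavidin donor/nickel chelate acceptor beads (10 ug/mL final), 30 min dark, luminescence read.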
* hit, by the source's call; u = inconclusive; x = no result shown; [ ] = dose if it differs, or a comment. Calls follow the shape of the dose curve; as a rule, active = well fitted curve in the direction sought with a large enough effect; inconclusive = small, poorly fitted or top-dose-only effect, or another doubt; inactive = no such curve, though single readings can be large; an effect the other way counts as inactive or inconclusive. Potency is read from the fitted curve at half-maximal effect.

SMILES	BAZ2B inh	PLK1 PBD inh	JMJD2A Tudor	Sfp inh	G9a inh	HP1b chromo inh
c1ccc(-c2csc(Nc3cccnc3)n2)nc1	u	-6.2%	u	u	u	29.4%
c1ccc(CN(Cc2ccco2)C(c2ccncc2)c2nnnn2C2CCCC2)cc1 (stereo not given)	u	u	u	-27.2%	20µM*	-3.2%
O=C(NC(=S)Nc1cccc(C(F)(F)F)c1)c1ccc2nonc2c1	u	-16.1%	u	u	44.7µM*	u
CN(CC(=O)NCCc1ccc(S(N)(=O)=O)cc1)Cc1c(F)cccc1Cl	21.9%	2.5%	-3.2%	9.5%	50.1µM*	19.9%
Cc1n[nH]c(=S)n(/N=C/c2cccs2)c1=O	-2.4%	-12.9%	25.1µM*	u	8.0%	22.2%
O=C(CCn1nc(-c2ccccc2)ccc1=O)NCCCN1CCCCCC1	79.4µM*	-1.8%	u	-14.0%	x	15.0%
O=C(NNC(=S)NC(=O)c1ccccc1[N+](=O)[O-])c1ccc(Cl)cc1Cl	3.4%	-12.8%	-5.6%	23.8%	17.8µM*	5.1%
O=C(O)c1cccc(NC(=O)c2ccc(S(=O)(=O)c3ccccc3)cc2)c1	-8.6%	-6.2%	-11.7%	8.4%	-8.2%[59 µM]	33.2%
O=C1Nc2c(Br)cccc2C1=O	x	-3.5%	-0.7%	x	x	53.6%
CS/C(N)=N/N=C/c1cc(Br)cc(Br)c1O	12.6µM*	-8.6%	-29.3%	13.0%	69.8%[59 µM]	34.8%
COc1ccccc1CNCc1ccc(OC)c(OC)c1OC	79.4µM*	-1.6%	14.1µM*	u	10µM*	u
NCCc1nnc(SCc2ccc(Cl)cc2)o1	1.2%	x	-7.1%	x	62.2%[59 µM]	53.4%
CCCCCCCC/C=C\CCCCCCCC(=O)N[C@H](CO)Cc1ccc(O)cc1	x	x	x	13.6%	x	x
O=C(O)c1cc(-c2ccc(/C=N/Nc3ccc([N+](=O)[O-])cn3)o2)ccc1Cl	x	u	39.8µM*	44.7µM*	79.4µM*	u
O=C(Nc1ncccc1O)c1ccc2c(c1)OCCO2	79.4µM*	-5.9%	25.1µM*	x	50.1µM*	5.3%
O=C(Nc1ccccc1Br)C(Cc1ccccc1)NS(=O)(=O)c1cccc2nsnc12 (stereo not given)	x	x	-29.3%	x	-43.9%[59 µM]	23.5%
Nc1nonc1-n1nnc(C(=O)N/N=C/c2ccccc2Br)c1CN1CCCC1	3.4%	-8.9%	-22.6%	0.8%	1.0%	-8.1%
COCCN(C(=O)c1cccc(-n2cnnn2)c1)c1c(N)n(CC(C)C)c(=O)[nH]c1=O	0.2%	-0.1%	-7.4%	x	-6.7%[59 µM]	22.5%
COc1ccc(CNCCc2ccc([N+](=O)[O-])cc2)c(OC)c1OC	50.1µM*	-7.0%	79.4µM*	11.1%	-12.5%[0.501 µM]	1.6%
Cc1cc(C(=O)NC(C)CCC(C)C)c2ccccc2n1 (stereo not given)	10.7%	0.9%	-13.7%	7.3%	44.7µM*	37.6%
CC(C)(C)C(=O)NC(=S)Nc1sc2c(c1C#N)CCCCC2	-34.2%	-23.3%	-13.0%	44.7µM*	u	4.0%
O=C(NCC1CCN(Cc2ccccc2F)CC1)Nc1cc(F)ccc1F	1.3%	2.6%	-8.9%	9.8%	2.1%	24.6%
O=c1c2ccccc2nc(-c2ccc(Cl)cc2)n1CCCOc1ccccc1F	14.2%	x	9.0%	x	-36.5%[59 µM]	55.8%
CCc1nnc2c3ccccc3nc(Nc3ccc(F)c(Cl)c3)n12	3.5%	x	11.3%	x	-0.1%[59 µM]	37.9%
OCCN1CCN(C(=S)Nc2ccc(SC(F)F)cc2)CC1	-2.8%	-1.8%	-2.3%	2.1%	3.3%	34.1%
SMILES	BAZ2B inh	PLK1 PBD inh	JMJD2A Tudor	Sfp inh	G9a inh	HP1b chromo inh
COc1ccc(N2C(=O)/C(=C3/C=CC=CN3C)SC2=S)cc1	-37.1%	-21.7%	-29.8%	50.1µM*	44.7µM*	-24.3%
COc1ccc(C2(C)NC(=O)N(CC(=O)Nc3ccc4[nH]c(=O)[nH]c4c3)C2=O)cc1 (stereo not given)	-0.8%	-1.1%	-10.3%	x	-47.4%	23.8%
c1ccc2[nH]c(SCc3cn4cccnc4n3)nc2c1	-7.3%	-27.0%	3.8%	-12.8%	14.1µM*	26.6%
COc1ccccc1NC(=O)c1sc2nc(C)c(C(=O)Nc3ccc(C)cc3C)c(-c3ccc(Br)cc3)c2c1N	2.7%	x	8.2%	x	22.5%[59 µM]	72.7%
COC(=O)Cn1c(C)c(/C=C/c2cc[n+](C)cc2)c2ccccc21	u	50.8%	u	2.5%	39.8µM*	u
CC(C)n1c(SCC(=O)Nc2nncs2)nnc1-c1ccco1	50.1µM*	0.0%	56.2µM*	20µM*	x	-11.8%
Oc1c(C(c2cccs2)N2CCN(c3ccccc3)CC2)ccc2cccnc12 (stereo not given)	39.8µM*	x	x	39.8µM*	1.26µM*	x
Cc1cccc(C(CC(=O)NCCc2ccccc2)c2ccccc2)c1O (stereo not given)	-1.8%	-5.1%	-2.1%	79.4µM*	3.0%	55.2%
CC(C)=CCC/C(C)=C/CC/C(C)=C/CC/C(C)=C/CC1=C(C)C(=O)c2ccccc2C1=O	u	-12.0%	-33.1%	u	u	6.6%
CN(C)CC(=O)Nc1ccc(S(N)(=O)=O)cc1	-2.0%	-5.4%	14.1µM*	4.0%	23.9%	-4.0%
O=C(Nc1cccc(S(=O)(=O)NCc2ccco2)c1)c1cccc(Cl)c1	x	-9.0%	-2.9%	x	x	32.8%
Cc1ccc(C(=O)O)cc1-c1ccc(C=C2C(=O)c3ccccc3C2=O)o1	50.1µM*	u	u	-4.1%	17.8µM*	39.8µM*
CCOc1ccc(-c2n[nH]c3c2C(c2cccs2)N(c2ccc(Br)cc2)C3=O)cc1 (stereo not given)	x	x	-20.0%	x	1.5%[59 µM]	16.1%
S=c1[nH]nc(-c2ccco2)n1/N=C/C=C/c1ccco1	u	-26.5%	3.55µM*	-41.6%	1.41µM*	u
CCCc1nc2oc3cc(OC)ccc3c(=O)c2c(=O)n1Cc1ccco1	u	-18.3%	u	31.6µM*	-19.6%[59 µM]	-11.4%
Cc1ccc(CCNC(=O)CCS(=O)(=O)c2cc3c(cc2Cl)NC(=O)CO3)cc1	-1.1%	x	-15.8%	x	-2.7%[59 µM]	26.6%
Cc1ccccc1-c1cc(-c2ccccc2O)n[nH]1	5.0%	3.36µM*	-29.8%[11.4 µM]	8.1%	6.5%[12.7 µM]	u
Oc1cccc(CN2CCOCC2)c1O	x	-0.3%	10µM*	x	x	70.8µM*
N#Cc1ccccc1OCC(=O)NC(=O)NC1CCS(=O)(=O)C1 (stereo not given)	-1.3%	0.3%	-1.4%	x	13.7%[12.7 µM]	16.7%
CCN1CCCC1CNC(=O)c1cc(S(=O)(=O)N(C)C)ccc1Cl (stereo not given)	-0.1%	1.6%	-4.1%	14.3%	-12.8%	25.6%
Cc1sc(NC(=O)Cc2ccc3c(c2)OCO3)nc1-c1ccc2c(c1)CCN2C(=O)c1ccc(F)cc1	-9.7%	-16.2%	u	-9.9%	39.8µM*	-18.7%
